Results reported in PubChem BioAssay (NCATS).
“And” between values parts separate entries of the source, which are not always exact repeats. Identical values can stand only once. Inconclusive results are not listed. A number with no mark means an inactive call. The source made the active and inactive calls. Calls come from the whole dose curve; as a rule, active = well fitted inhibition curve with a large enough effect; inconclusive = small, poorly fitted or top-dose-only effect; inactive = flat fitted curve, though single readings scatter.

Test system: astro (control astrocytes)
Test: Drug repurposing screens with cells derived from glioblastoma tumor samples (AID 1345199); note: nearly all actives have a fitted effect of over 40% in size
Details: viability, ATP luminescence, 48 h; series mostly up to 45.9 µM; activity, negative = cell killing: at the top concentration
Description: CD133+ cells were isolated from GBM patient biopsies and cultured as neurospheres. Neurospheres from four patients were used to screen the NCATS pharmaceutical collection (NPC) library of approved drugs and bioactive compounds. […] The neurospheres were incubated with drugs for 48 hours in 1536-well format, then assayed with an ATP content cell viability assay. […] These hits were cherry picked to confirm activity in the four original GBM lines screened plus three other slower growing GMB lines (unable to yield enough cells for a full primary screen). Variable activities of the confirmed primary hits in the different GBM patient lines were observed. The patient line 206 responded to the greatest number of compounds and line 923 responded to the least amount of active compounds.
% is set by controls: 0 for no effect and ±100 for the full control effect; potency is the fitted concentration of half-maximal effect.

| SMILES | activity, negative = cell killing | Potency |
| --- | --- | --- |
| Cc1cc(C(C)(C)C)c(O)c(C)c1CC1=NCCN1 | -13.4% | – |
| CCN1CCCC1CNC(=O)c1cc(S(=O)(=O)CC)c(N)cc1OC (stereo not given) | -12.5% | – |
| Cc1ccccc1N1C(=O)c2cc(S(N)(=O)=O)c(Cl)cc2NC1C (stereo not given) | – | inactive |
| C[C@H]1c2cccc(O)c2C(O)=C2C(=O)[C@]3(O)C(O)=C(C(N)=O)C(=O)[C@@H](N(C)C)[C@@H]3[C@@H](O)[C@@H]21 | -2.25% | – |
| Cc1cn([C@H]2C=C[C@@H](CO)O2)c(=O)[nH]c1=O | -15.2% | – |
| CN(CCOc1ccc(NS(C)(=O)=O)cc1)CCc1ccc(NS(C)(=O)=O)cc1 | -5.89% | – |
| O=C(C1CCCCC1)N1CC(=O)N2CCc3ccccc3C2C1 (stereo not given) | -10.3% | – |
| CC(C)(C)C(=O)Oc1ccc(S(=O)(=O)Nc2ccccc2C(=O)NCC(=O)O)cc1 | -14.5% | – |
| CC(C)NCC(O)c1ccc(O)c(O)c1 (stereo not given) | -13.7% | – |
| CCOC(=O)C(C)(C)Oc1ccc(Cl)cc1 | -18.1% | – |
| CS(=O)(=O)CCNCc1ccc(-c2ccc3ncnc(Nc4ccc(OCc5cccc(F)c5)c(Cl)c4)c3c2)o1 | -18.9% | – |
| Clc1ccc2nsnc2c1NC1=NCCN1 | -21.5% | – |
| CN1CCN(CCCN2c3ccccc3Sc3ccc(Cl)cc32)CC1 | – | 20 µM (active) |
| Cn1cnc2c1c(=O)[nH]c(=O)n2C | -6.48% | – |
| Nc1c2c(nc3ccccc13)CCCC2 | -25.5% | – |
| Cc1ccc(C(=O)Nc2ccc(S(=O)(=O)O)c3cc(S(=O)(=O)O)cc(S(=O)(=O)O)c23)cc1NC(=O)c1cccc(NC(=O)Nc2cccc(C(=O)Nc3cc(C(=O)Nc4ccc(S(=O)(=O)O)c5cc(S(=O)(=O)O)cc(S(=O)(=O)O)c45)ccc3C)c2)c1 | -26.1% | – |
| CC12CC3CC(C)(C1)CC(N)(C3)C2 | -3.28% | – |
| COc1nc(C)nc(Cl)c1NC1=NCCN1 | -7.68% [at 21.2 µM] | – |
| CC[N+](CC)(CC)CCOc1cccc(OCC[N+](CC)(CC)CC)c1OCC[N+](CC)(CC)CC | -18.4% | – |
| Nc1ccn([C@H]2CC[C@@H](CO)O2)c(=O)n1 | -4.15% | – |

| SMILES | activity, negative = cell killing | Potency |
| --- | --- | --- |
| O=c1c(-c2ccc(O)cc2)coc2cc(O)cc(O)c12 | – | 10 µM (active) |
| Cc1cc(C(C)(C)C)cc(C)c1CC1=NCCN1 | -14.6% [at 21.2 µM] | – |
| COc1cc2nc(N3CCN(C(=O)C4COc5ccccc5O4)CC3)nc(N)c2cc1OC (stereo not given) | -22.3% | – |
| Cc1ccc(-c2cc(C(F)(F)F)nn2-c2ccc(S(N)(=O)=O)cc2)cc1 | 10% | – |
| CN1C(C(=O)Nc2ccccn2)=C(O)c2ccccc2S1(=O)=O | -18.7% [at 21.2 µM] | – |
| Fc1ccc([C@@H]2CCNC[C@H]2COc2ccc3c(c2)OCO3)cc1 | – | 22.4 µM (active) |
| NCCc1cnc[nH]1 | 16.4% | – |
| COc1ccccc1N1CCN(CC(O)COc2cccc3ccccc23)CC1 (stereo not given) | -27.3% | – |
| CC[C@@]1(O)C(=O)OCc2c1cc1n(c2=O)Cc2cc3c(CN(C)C)c(O)ccc3nc2-1 | – | 17.8 µM (active) |
| CCCCc1oc2ccccc2c1C(=O)c1cc(I)c(OCCN(CC)CC)c(I)c1 | – | 28.2 µM (active) and 20 µM (active) |
| CC(C)Cc1ccc(C(C)C(=O)O)cc1 (stereo not given) | 7.86% | – |
| Cn1c(=O)c2c(ncn2C)n(C)c1=O | -16.4% | – |
| CCc1cccc2c3c([nH]c12)C(CC)(CC(=O)O)OCC3 (stereo not given) | -15.5% | – |
| COc1ccc(C2CNC(=O)C2)cc1OC1CCCC1 (stereo not given) | -25.9% [at 21.2 µM] | – |
| OCCN1CCN(CCCN2c3ccccc3Sc3ccc(C(F)(F)F)cc32)CC1 | – | 22.4 µM (active) |
| Nc1nc2c(ncn2COC(CO)CO)c(=O)[nH]1 | -15.5% [at 21.2 µM] | – |
| CC(COc1ccccc1)N(CCCl)Cc1ccccc1 (stereo not given) | -8.15% | – |
| CN(Cc1cnc2nc(N)nc(N)c2n1)c1ccc(C(=O)N[C@@H](CCC(=O)O)C(=O)O)cc1 | -1.29% | – |
| Clc1ccccc1C(c1ccccc1)(c1ccccc1)n1ccnc1 | -28% [at 21.2 µM] | – |
| NC(=O)NO | -13.7% | – |
